Compounds without any hit were thinned out: in the full panel of roughly 83,000, 20% have a hit.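 Single-dose data. Exposure time 48 hours. Values below 10 considered active.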 Unmarked numbers belong to inactive results. The source made the active and inactive calls.
Key:
Test in all cases: NCI-60 one-dose screen, 48 h (100 = growth as untreated, 0 = no growth, -100 = all killed)
Details in all cases: 10 µM unless noted
EKVX NSCLC = system: EKVX NSCLC
SN12C renal = system: SN12C renal
UO-31 renal = system: UO-31 renal
TK-10 renal = system: TK-10 renal
ACHN renal = system: ACHN renal
CAKI-1 renal = system: CAKI-1 renal
A498 renal = system: A498 renal
CCRF-CEM leukemia = system: CCRF-CEM leukemia
MOLT-4 leukemia = system: MOLT-4 leukemia
SR leukemia = system: SR leukemia

SMILES | growth (EKVX NSCLC) | growth (SN12C renal) | growth (UO-31 renal) | growth (TK-10 renal) | growth (ACHN renal) | growth (CAKI-1 renal) | growth (A498 renal) | growth (CCRF-CEM leukemia) | growth (MOLT-4 leukemia) | growth (SR leukemia)
O=C1c2cc(Cl)ccc2Oc2cc([N+](=O)[O-])ccc2N1c1ccc(F)cc1F | 108% | 101% | 71.2% | 112% | 90.6% | 59% | 91.3% | 85.3% | 57.4% | 
O=C(c1ccccc1)N(C(=S)NCCc1ccc(Cl)cc1)c1ccc(Cl)cc1 | 83.5% | 66.1% | 59.1% | 44.3% | 64.5% | 42.1% | 91.4% | 80.7% | -10.7% (active) | 
Cn1nc(C(C)(C)C)cc1NC(=O)Cc1ccc(/C=C2\C(=O)Nc3ccccc32)cc1 | 49.1% | 62% | 52.5% | 91.2% | 37.4% | 45.5% | 62.9% | 35.8% | 6.12% (active) | 34.9%
O=C(CCc1nnc2sc(COc3ccccc3)nn12)c1nc2ncccc2[nH]1 | 102% | 96.3% | 69% | 124% | 107% | 84.4% | 66.8% | 118% | 113% | 
O=C(Nc1ccc(Br)cc1F)c1cc(Cl)ccc1O | 8.37% (active) | -5.66% (active) | 9.99% (active) | 0.819% (active) | 0.275% (active) | -21.3% (active) | -70.2% (active) | 5.57% (active) | -28.1% (active) | 
O=c1oc2ccc(F)cc2c(=O)n1-c1ccc(F)cc1F | 93.5% | 24.9% | 26% | 10.4% | 36.3% | 16.4% | -30.5% (active) | 35.9% | 22.3% | 
O=C(CCN1C(=O)c2ccccc2C1=O)Nc1ccc(Cl)cc1 | 88.2% | 75.3% | 50.1% | 93.1% | 82.2% | 68.4% | 103% | 43.3% | 42% | 
O=C(Nc1ccc(N2CCNCC2)cn1)c1[nH]ncc1Nc1ncnc2sc3c(c12)CCC3 | 83.8% | 53.6% | 72.6% | 95.2% | -76.5% (active) | 54.3% | 70.2% | -7.26% (active) | 14.3% | 0.52% (active)
COc1ccc(/C=C2/SC(=O)N(CC(=O)N3CCN(c4cc5c(cc4F)c(=O)c(C(=O)O)cn5C4CC4)CC3)C2=O)cc1 | 114% | 96.5% | 81.8% | 117% | 102% | 92.4% | 113% | 107% | 108% | 94.4%
Nc1ccc(-n2c(=O)oc3ccc(Cl)cc3c2=O)c(Cl)c1 | 4.42% (active) | -0.532% (active) | 0.242% (active) | 8.25% (active) | 5.28% (active) | -21.5% (active) | -67% (active) | 0.0077% (active) | -33.5% (active) | 
OC(c1ccccc1)c1nnc(SCc2ccccc2)n1Cc1ccccc1 (stereo not given) | 102% | 89.7% | 67.7% | 103% | 86.9% | 97% | 90.1% | 75.4% | 99.9% | 42.5%
O=c1c(-c2nc3ccccc3[nH]2)cc2ccccc2n1Cc1cn(Cc2ccccc2Cl)nn1 | 74.8% | 12% | -65.7% (active) | 31% | 12.2% | 77.4% | 67% | 65.2% | 32.5% | 11.5%
CC1=C(C(=O)OCC2CCN(C(=O)OC(C)(C)C)CC2)[C@@H](c2cccc(C#N)c2)C2=C(CC(C)(C)CC2=O)N1 | 63.7% | 42.7% | 42.1% | 68.5% | 38.5% | 38.4% | 75.3% | 36.8% | 12.5% | 
O=C1NC(=O)C(=Cc2cn(Cc3cn(Cc4ccc(Cl)cc4Cl)nn3)c3ccccc23)C(=O)N1 | 104% | 90.4% | 63.9% | 68.8% | 102% | 56.3% | 38.3% | 76.4% | 84.6% | 
O=C(Nc1ccc(F)cc1F)c1cc(Br)ccc1O | 8.29% (active) | -7.89% (active) | 1.12% (active) | 2.49% (active) | 1.37% (active) | -26.3% (active) | -49.5% (active) | 10.6% | 0.366% (active) | 
COc1ccc(Cn2cc(Cn3c(=O)c(-c4nc5ccccc5[nH]4)cc4ccccc43)nn2)c(OC)c1OC | 30.8% | 18.7% | 18.2% | 33.9% | 35% | 21.7% | -27.4% (active) | 22.6% | 17.9% | 21.8%
NCCOc1ccccc1/C=C1\c2ccccc2-c2ccc([N+](=O)[O-])cc21 | 54.9% | -17.9% (active) | -7% (active) | -1.56% (active) | -73.6% (active) | 1.27% (active) | 25.1% | 0.81% (active) | -14.1% (active) | -23.7% (active)
CC(=S)NC(=O)C(=O)/C=C1/NC(=O)C(=O)S1 | 100% | 99.1% | 79.5% | 110% | 99.1% | 93.8% | 103% | 107% | 112% | 107%
Cn1cc(-c2ccc3ncc(-c4ccc(CC(=O)Nc5cc(C(C)(C)C)no5)cc4)nc3c2)cn1 | 50% | 26.8% | 2.84% (active) | 50.8% | 15.2% | 16.6% | 17.9% | 50.6% | 30.7% | 16%
COc1cc(/C=C/C(=O)c2ccc(Cl)cc2)cc(CN2CCCCC2)c1O | 89.5% | 93.1% | 58.5% | 115% | 87.1% | 85.2% | 82.6% | 58.8% | 64.3% | 34%
COc1cc2nc(NC3CCC3)nc(NC3CCN(C(C)C)CC3)c2cc1OC | 83.5% | 92.2% | 80.6% | 46.8% | 57.2% | 92.2% | 75.9% | 46.5% | 45.5% | 2.34% (active)
COc1cc(/C=C2\CN(C)C/C(=C\c3cc(CN4CCCCC4)c(O)c(OC)c3)C2=O)cc(CN2CCCCC2)c1O | 46% | 38.2% | 57% | 57.6% | 39% | 55.9% | 71.1% | 19.9% | 16.5% | 28.5%
COc1cc(C2C(C#N)=C(N)OC3=C2C(=O)c2ccccc2C3=O)cc(OC)c1OC (stereo not given) | 52.4% | 39.2% | 41.2% | 63.9% | 37.3% | 40.9% | -0.0439% (active) | 55.6% | 87.1% | 31.6%
Cc1cc(OC(=O)c2ccc([N+](=O)[O-])cc2)nc2[nH]c(=O)sc12 | 92.1% | 101% | 82.1% | 103% | 103% | 91.5% | 104% | 106% | 101% | 108%
COc1cccc(C2=NN3C(C2)c2ccccc2OC3c2ccc(/C=C3\SC(=O)NC3=O)cc2)c1 (stereo not given) | 85.4% | 101% | 73.2% | 102% | 98.7% | 96.4% | 88.6% | 97.1% | 96.9% | 120%
CC(C)C[C@H](C(=O)N[C@@H](C)C(N)=O)N1CC=CCN(O)S1(=O)=O | 176% [5 µM] | 106% [5 µM] | 109% [5 µM] | 106% [5 µM] | 94.7% [5 µM] | 115% [5 µM] | 125% [5 µM] | 105% [5 µM] | 102% [5 µM] | 95.3% [5 µM]
O=C(Nc1ccc(N2CCNCC2)cc1)c1[nH]ncc1Nc1cc(C2CC2)ncn1 | 69.8% | 44.7% | 34.1% | 56.3% | 21.4% | 27.5% | 51.1% | 30% | 15.1% | 5.95% (active)
